Consider one compound from ChEMBL document CHEMBL1961873, “Compounds: GSK PKIS; Assays: Nanosyn kinase panel” (2012).

The target of experiment [1] is Sphingosine kinase 1 (Homo sapiens) (UniProt Q9NYA1). To be noted: at 1 µM.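 Note: mean SPHK1 inhibition value reported from the GSK PKIS kinase panel screen.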
Experiment [2] concerns the target T1, Sphingosine kinase 2 (Homo sapiens) (UniProt Q9NRA0).
T1 sequence (whole entry): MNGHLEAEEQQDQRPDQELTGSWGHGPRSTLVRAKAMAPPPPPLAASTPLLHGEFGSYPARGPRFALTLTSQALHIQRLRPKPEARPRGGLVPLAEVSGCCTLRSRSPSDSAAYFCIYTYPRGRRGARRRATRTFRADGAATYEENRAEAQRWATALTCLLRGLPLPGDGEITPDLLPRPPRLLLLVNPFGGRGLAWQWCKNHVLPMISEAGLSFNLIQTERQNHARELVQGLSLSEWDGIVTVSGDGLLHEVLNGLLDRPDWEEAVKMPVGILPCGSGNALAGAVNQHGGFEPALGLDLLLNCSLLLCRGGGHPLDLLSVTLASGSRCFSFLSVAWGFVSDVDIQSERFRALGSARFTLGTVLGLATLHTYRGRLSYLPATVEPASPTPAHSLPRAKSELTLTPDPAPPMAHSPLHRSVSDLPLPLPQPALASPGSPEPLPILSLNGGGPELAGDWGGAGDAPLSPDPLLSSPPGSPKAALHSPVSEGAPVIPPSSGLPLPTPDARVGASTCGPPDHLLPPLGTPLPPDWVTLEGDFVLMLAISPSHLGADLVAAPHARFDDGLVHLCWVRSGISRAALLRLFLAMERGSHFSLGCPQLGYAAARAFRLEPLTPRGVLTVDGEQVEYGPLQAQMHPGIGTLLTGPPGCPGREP
To be noted: at 0.1 µM.

Experiment [3] concerns the target T1, Sphingosine kinase 2 (Homo sapiens). The settings on record: at 1 µM.
Experiment [4] addresses Casein kinase II subunit alpha (Homo sapiens) (UniProt P68400). To be noted: at 0.1 µM.
For experiment [5] the target is unchanged. The settings on record: at 1 µM.
Experiment [6] concerns the target T2, Inhibitor of nuclear factor kappa-B kinase subunit alpha (Homo sapiens) (UniProt O15111).
T2 sequence (whole entry): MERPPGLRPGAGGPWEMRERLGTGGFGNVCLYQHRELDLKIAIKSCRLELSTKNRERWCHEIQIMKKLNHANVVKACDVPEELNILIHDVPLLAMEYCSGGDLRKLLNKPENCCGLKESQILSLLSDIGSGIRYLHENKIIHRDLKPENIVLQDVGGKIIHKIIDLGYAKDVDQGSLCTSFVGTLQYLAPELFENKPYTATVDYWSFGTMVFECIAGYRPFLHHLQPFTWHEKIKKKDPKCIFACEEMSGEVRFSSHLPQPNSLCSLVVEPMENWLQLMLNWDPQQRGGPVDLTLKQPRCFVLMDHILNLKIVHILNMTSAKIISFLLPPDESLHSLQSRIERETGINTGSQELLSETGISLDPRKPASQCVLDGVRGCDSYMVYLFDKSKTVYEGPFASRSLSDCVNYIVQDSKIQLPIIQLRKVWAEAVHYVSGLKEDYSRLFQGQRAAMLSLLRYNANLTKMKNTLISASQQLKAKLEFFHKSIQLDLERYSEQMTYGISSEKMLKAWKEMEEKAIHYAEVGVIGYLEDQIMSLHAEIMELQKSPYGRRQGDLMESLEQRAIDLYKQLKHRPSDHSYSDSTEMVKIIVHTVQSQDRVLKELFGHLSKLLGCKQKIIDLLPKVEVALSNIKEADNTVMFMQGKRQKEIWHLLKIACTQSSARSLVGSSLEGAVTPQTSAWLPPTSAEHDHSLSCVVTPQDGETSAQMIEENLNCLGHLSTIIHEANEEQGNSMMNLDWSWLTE
The settings on record: at 0.1 µM.

Experiment [7] has as its target T2, Inhibitor of nuclear factor kappa-B kinase subunit alpha (Homo sapiens). To be noted: at 1 µM.
Experiment [8] addresses T3, Inhibitor of nuclear factor kappa-B kinase subunit beta (Homo sapiens) (UniProt O14920).
T3 sequence (whole entry): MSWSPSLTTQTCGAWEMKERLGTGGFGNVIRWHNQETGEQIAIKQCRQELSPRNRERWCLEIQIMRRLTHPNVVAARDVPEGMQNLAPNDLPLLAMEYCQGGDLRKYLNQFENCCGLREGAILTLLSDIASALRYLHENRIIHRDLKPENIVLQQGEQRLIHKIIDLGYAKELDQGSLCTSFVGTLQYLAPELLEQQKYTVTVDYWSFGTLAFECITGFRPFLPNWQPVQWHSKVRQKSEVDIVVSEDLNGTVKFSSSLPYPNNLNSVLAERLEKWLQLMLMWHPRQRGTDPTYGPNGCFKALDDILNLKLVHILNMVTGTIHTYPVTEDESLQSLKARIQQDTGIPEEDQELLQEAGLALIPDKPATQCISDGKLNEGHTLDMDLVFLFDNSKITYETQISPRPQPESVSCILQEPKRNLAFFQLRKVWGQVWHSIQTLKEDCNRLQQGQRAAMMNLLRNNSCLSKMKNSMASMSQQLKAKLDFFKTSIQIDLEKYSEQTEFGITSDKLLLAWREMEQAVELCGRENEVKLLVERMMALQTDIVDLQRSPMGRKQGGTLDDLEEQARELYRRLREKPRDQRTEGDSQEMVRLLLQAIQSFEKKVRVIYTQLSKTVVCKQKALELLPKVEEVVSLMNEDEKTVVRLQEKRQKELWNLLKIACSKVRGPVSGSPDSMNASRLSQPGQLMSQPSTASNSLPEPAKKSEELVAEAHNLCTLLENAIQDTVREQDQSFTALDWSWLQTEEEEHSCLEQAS
To be noted: at 0.1 µM.

In experiment [9] the target is T3, Inhibitor of nuclear factor kappa-B kinase subunit beta (Homo sapiens). The settings on record: at 1 µM.
In experiment [10] the target is T4, Inhibitor of nuclear factor kappa-B kinase subunit epsilon (Homo sapiens) (UniProt Q14164).
T4 sequence (whole entry): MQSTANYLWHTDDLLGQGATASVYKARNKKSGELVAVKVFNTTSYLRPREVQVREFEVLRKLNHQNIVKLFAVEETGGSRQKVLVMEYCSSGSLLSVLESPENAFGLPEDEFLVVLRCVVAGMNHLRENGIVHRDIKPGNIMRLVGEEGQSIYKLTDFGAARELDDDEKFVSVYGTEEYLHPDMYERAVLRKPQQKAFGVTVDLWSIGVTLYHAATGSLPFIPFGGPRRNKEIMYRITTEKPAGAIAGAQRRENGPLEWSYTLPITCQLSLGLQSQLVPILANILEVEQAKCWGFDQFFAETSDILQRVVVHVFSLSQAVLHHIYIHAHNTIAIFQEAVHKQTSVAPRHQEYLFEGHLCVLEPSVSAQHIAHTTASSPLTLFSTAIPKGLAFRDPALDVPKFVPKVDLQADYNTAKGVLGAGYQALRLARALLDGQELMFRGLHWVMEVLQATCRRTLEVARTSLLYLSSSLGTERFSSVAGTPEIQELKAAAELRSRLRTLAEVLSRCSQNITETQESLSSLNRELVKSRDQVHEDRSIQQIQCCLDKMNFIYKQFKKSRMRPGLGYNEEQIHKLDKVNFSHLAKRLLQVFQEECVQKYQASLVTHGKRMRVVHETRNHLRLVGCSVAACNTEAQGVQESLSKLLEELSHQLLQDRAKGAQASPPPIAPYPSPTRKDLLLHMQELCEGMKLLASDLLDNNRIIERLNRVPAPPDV
The settings on record: at 0.1 µM.

For experiment [11], the target named is T4, Inhibitor of nuclear factor kappa-B kinase subunit epsilon (Homo sapiens). To be noted: at 1 µM.
Experiment [12] addresses T5, Serine/threonine-protein kinase Nek1 (Homo sapiens) (UniProt Q96PY6).
T5 sequence (whole entry): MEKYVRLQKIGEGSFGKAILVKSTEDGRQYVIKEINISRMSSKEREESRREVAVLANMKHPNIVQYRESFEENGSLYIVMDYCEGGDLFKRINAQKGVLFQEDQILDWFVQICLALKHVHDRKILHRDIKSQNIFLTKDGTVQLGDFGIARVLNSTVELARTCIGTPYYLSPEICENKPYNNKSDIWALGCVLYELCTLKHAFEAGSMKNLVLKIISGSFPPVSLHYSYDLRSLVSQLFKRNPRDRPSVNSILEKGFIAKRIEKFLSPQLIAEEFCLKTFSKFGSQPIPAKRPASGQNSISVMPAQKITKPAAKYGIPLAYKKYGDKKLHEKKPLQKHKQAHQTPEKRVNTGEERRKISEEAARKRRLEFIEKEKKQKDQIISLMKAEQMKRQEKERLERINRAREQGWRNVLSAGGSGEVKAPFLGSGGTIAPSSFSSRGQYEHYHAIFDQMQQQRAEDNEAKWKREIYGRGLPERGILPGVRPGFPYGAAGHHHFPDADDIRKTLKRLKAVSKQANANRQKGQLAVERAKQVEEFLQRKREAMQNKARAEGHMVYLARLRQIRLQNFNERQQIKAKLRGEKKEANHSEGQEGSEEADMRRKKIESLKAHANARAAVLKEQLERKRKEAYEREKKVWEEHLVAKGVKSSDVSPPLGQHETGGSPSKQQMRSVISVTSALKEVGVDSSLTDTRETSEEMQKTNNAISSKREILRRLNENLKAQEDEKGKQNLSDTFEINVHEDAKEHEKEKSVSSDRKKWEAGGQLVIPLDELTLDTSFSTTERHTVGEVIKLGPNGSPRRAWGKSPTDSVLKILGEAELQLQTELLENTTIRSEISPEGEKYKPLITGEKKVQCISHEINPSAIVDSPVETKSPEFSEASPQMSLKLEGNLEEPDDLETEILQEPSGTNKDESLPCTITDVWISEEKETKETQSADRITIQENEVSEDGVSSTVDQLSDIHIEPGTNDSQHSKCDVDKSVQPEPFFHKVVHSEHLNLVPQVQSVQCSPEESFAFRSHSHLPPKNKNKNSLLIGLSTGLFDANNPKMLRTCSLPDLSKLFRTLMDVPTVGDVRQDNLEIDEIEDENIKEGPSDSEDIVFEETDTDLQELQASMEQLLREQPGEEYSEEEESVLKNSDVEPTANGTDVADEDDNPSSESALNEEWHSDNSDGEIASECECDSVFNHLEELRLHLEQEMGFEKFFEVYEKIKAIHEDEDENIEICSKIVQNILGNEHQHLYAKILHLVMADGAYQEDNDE
To be noted: at 0.1 µM.

In experiment [13] the target is T5, Serine/threonine-protein kinase Nek1 (Homo sapiens). The settings on record: at 1 µM.
Experiment [14] addresses T6, Serine/threonine-protein kinase Nek2 (Homo sapiens) (UniProt P51955).
T6 sequence (whole entry): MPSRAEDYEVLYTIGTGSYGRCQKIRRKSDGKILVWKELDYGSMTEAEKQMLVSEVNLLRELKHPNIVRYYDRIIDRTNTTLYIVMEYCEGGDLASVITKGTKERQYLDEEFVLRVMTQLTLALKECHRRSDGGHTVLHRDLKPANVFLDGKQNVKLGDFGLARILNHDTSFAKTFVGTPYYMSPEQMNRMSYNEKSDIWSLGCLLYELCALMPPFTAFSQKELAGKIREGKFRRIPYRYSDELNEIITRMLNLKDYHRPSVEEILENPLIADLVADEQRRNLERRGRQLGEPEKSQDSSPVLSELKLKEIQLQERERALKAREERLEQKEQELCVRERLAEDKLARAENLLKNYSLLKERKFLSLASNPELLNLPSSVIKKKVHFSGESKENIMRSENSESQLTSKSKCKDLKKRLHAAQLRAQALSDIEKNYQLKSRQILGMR
The settings on record: at 0.1 µM.

Experiment [15] has as its target T6, Serine/threonine-protein kinase Nek2 (Homo sapiens). To be noted: at 1 µM.
Experiment [16] deals with Serine/threonine-protein kinase Nek6 (Homo sapiens) (UniProt Q9HC98). The settings on record: at 0.1 µM.
Experiment [17] shares this target. To be noted: at 1 µM.
In experiment [18] the target is Serine/threonine-protein kinase Nek7 (Homo sapiens) (UniProt Q8TDX7). To be noted: at 0.1 µM.
The target is the same in experiment [19]. The settings on record: at 1 µM.
In experiment [20] the target is T7, Serine/threonine-protein kinase Nek9 (Homo sapiens) (UniProt Q8TD19).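 Note: reported value is the mean percent inhibition of NEK9.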
T7 sequence (whole entry): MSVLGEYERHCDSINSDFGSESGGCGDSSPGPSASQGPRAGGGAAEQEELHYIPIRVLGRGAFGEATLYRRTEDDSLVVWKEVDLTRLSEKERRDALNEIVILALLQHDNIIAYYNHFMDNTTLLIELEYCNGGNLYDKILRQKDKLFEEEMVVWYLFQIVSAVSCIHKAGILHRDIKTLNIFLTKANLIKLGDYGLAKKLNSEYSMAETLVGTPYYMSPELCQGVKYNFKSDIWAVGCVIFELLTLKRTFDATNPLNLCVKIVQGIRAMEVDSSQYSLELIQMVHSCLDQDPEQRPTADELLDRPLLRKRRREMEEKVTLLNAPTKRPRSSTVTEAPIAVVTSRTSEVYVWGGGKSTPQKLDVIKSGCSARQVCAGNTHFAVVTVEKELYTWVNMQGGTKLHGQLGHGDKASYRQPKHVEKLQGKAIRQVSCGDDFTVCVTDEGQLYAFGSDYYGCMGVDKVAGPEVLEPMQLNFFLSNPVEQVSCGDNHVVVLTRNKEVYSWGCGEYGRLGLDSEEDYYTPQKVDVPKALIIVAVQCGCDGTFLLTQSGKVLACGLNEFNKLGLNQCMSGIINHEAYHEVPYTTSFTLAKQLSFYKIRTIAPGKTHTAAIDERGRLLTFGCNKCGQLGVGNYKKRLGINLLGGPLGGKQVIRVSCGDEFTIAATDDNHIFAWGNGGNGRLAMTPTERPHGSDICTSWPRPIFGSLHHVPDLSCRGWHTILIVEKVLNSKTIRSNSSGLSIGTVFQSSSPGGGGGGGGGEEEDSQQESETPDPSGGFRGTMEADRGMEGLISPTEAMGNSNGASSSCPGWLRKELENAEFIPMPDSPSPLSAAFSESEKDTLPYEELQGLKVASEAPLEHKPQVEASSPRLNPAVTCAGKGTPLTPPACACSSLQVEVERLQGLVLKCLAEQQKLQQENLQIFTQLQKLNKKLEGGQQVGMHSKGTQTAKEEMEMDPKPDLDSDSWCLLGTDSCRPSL
To be noted: at 0.1 µM.

Chain of Serine/threonine-protein kinase Nek6 (Homo sapiens) (Q9HC98 whole entry): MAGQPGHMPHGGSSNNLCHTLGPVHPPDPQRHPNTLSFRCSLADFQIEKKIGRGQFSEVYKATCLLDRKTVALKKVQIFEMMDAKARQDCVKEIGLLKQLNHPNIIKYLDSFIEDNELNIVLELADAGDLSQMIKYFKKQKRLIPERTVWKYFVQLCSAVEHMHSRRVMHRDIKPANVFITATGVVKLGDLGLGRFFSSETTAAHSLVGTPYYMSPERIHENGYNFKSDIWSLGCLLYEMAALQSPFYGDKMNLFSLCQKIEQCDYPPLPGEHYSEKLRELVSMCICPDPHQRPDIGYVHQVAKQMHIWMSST
Chain of Serine/threonine-protein kinase Nek7 (Homo sapiens) (Q8TDX7 whole entry, looked up): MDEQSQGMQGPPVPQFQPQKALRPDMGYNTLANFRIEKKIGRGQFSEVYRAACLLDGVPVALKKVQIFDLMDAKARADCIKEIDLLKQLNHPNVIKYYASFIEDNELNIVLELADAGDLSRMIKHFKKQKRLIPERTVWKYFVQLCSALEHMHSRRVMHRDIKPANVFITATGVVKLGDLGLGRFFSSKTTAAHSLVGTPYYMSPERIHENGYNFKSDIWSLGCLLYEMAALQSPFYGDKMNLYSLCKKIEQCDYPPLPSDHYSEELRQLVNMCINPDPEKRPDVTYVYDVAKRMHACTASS
Chain of Casein kinase II subunit alpha (Homo sapiens) (P68400 whole entry, looked up): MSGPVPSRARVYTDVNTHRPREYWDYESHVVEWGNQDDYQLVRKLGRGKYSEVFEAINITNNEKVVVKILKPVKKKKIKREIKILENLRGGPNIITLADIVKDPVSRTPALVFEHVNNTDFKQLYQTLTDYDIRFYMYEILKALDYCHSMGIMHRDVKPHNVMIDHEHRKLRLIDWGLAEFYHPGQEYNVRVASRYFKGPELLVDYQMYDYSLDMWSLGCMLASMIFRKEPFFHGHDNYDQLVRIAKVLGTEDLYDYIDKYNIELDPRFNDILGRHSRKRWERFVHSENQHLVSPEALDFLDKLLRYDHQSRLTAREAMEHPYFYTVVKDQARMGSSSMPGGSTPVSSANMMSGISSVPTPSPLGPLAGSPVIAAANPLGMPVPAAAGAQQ
Chain of Sphingosine kinase 1 (Homo sapiens) (Q9NYA1 whole entry): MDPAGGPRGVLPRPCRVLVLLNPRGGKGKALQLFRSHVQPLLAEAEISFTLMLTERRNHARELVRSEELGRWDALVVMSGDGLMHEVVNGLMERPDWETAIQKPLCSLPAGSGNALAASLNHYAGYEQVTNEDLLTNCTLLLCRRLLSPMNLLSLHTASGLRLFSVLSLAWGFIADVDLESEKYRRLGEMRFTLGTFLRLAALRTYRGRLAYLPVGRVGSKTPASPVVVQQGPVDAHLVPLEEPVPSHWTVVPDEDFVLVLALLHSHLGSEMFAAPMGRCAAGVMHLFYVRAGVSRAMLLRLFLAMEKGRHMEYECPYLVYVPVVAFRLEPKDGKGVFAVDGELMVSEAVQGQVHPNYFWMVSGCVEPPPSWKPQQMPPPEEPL

Consider `CNC(=O)c1cncc(/C=C/c2ccccc2C)c1`, for which the inhibition in experiment [1] was determined as 1.15%; in experiment [2], 0%; in experiment [3], 0%; in experiment [4] it was 4.87%; in experiment [5], 7.63%; in experiment [6], 1.86%. The inhibition came to 2.32% in [7]; 3.58% in experiment [8]; 5.04% in experiment [9]; 5.9% in experiment [10]; 5.71% in experiment [11]; 2.13% in experiment [12]. Also, the inhibition in [13] was 4.28%; in experiment [14] it was 4.96%; in experiment [15], 5.88%; in [16], 1.4%; in [17] it was 3.73%; in experiment [18], 1.08%. In addition, the inhibition in [19] amounted to 4.03%; in experiment [20], 3.46%.

Usually inhibition stands for the relative decrease from the control value, in per cent. A lower inhibition goes with little suppression.
